Screens deposited in PubChem by National Center for Advancing Translational Sciences (NCATS).
ELG1 repair inh: inhibitors of ELG1-dependent DNA repair in HEK293T cells; HEK293T ELG1-luciferase reporter, luminescence, 16 h; DNA damage induced by 5-fluorouridine; Potency, µM (doses to about 46.1 µM), usual class: inhibitors; 330,000 tested, 2.3% active; note: nearly all actives have a fitted effect of over 55% in size
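Reporter activity after DNA damage by 5-fluorouridine is monitored. Compound-treated cells incubate 16 hr at 37 °C, then ONE-Glo is added for 30 min before luminescence reading.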
DT40 TDP1 no CPT: qHTS for Inhibitors of human tyrosyl-DNA phosphodiesterase 1 (TDP1): qHTS in cells in absence of CPT. 420,000 tested, 15% active. DT40 Tdp1-/- hTDP1 cells, no CPT, ATP luminescence, 48 h. Potency, µM (highest dose often 46.2 µM), hits mostly inhibitors; note: nearly all actives have a fitted effect of over 55% in size
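No-CPT arm: Tdp1-/-;hTDP1 DT40 cells (400/well) plus compounds, incubated ≥48 hr at 37 °C. Readout CellTiter-Glo luminescence.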
Gal4-VP16 FLuc: inhibits Gal4-VP16 luciferase reporter, ROR gamma counter-screen; Potency, µM (doses to about 53.6 µM), actives largely listed as inhibitors; Drosophila S2 Gal4-VP16 UAS-luciferase, luminescence, 20 h; 310,000 tested, 3.5% active;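 note: Gal4-VP16 expression switched on by copper sulfate through the metallothionein promoter; nearly all actives have a fitted effect of over 50% in size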
TDP1 cell CPT: growth inhibition of DT40 Tdp1-/-;hTDP1 cells with camptothecin (screen for TDP1 inhibitors); Potency, µM (series often up to 46.2 µM), usual class: inhibitors; AID 686979; chicken DT40 Tdp1-/-;hTDP1 cells + 20 nM CPT, ATP luminescence, 48 h; 420,000 tested, 12% active; note: nearly all actives have a fitted effect of over 55% in size
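Chicken DT40 Tdp1-/- cells stably complemented with human TDP1 were seeded at 400 cells/well in medium containing 20 nM camptothecin, exposed to pin-transferred compounds, and grown at 37 °C for at least 48 hr. Viability was read as ATP luminescence.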
RORgamma inh: ROR gamma (mouse) transcription inhibition | Drosophila S2 Gal4-RORgamma UAS-luciferase reporter, 20 h | Potency, µM (titrated, usually from 53.6 µM), usual class: inhibitors | P51450 | 310,000 tested, 5.4% active; note: nearly all actives have a fitted effect of over 60% in size
Target sequence (P51450 whole entry, looked up, the tested form may be a part): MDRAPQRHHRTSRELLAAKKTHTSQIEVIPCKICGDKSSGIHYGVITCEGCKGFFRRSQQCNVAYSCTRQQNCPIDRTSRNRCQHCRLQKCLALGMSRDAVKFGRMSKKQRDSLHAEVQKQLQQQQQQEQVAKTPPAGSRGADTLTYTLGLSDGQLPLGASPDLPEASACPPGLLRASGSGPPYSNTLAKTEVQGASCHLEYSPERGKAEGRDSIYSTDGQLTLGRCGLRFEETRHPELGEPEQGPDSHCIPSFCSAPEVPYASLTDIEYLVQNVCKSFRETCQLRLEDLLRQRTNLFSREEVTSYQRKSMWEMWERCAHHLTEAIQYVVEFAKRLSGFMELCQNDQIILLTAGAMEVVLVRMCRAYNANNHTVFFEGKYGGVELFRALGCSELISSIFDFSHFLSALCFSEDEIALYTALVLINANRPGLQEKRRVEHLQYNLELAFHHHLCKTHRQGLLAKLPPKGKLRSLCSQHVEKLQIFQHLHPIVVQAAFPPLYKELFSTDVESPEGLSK
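Read-out: Photinus luciferase luminescence; inhibitors lower reporter signal. Insect Schneider cells with Gal4-ROR gamma fusion under metallothionein promoter, UAS reporter; 700 uM final copper sulfate induction, 20 hr, ambient temperature.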
12-LOX inh: inhibitors of human 12S-lipoxygenase ALOX12; purified 12hLO, xylenol orange hydroperoxide absorbance; P18054; AID 1671190; Potency, µM (titrated, usually from 108 µM), usual class: inhibitors; 580,000 tested, 1.1% active
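Purified human 12hLO (150 nM final) in 25 mM Hepes, 0.01% Triton X-100, pH 7.0 was preincubated 15 min at room temperature with compound. Then 40 uM arachidonic acid was added, 30 min. Hydroperoxide was read by Fe-XO absorbance ratio 573/405 nm.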
Numbers stand for hits; i = inactive; ? = inconclusive; nt = not tested or not shown; [ ] = dose if it differs, or a comment. This is a sample that favours compounds with a hit; in the whole collection about 15% have one here. Calls come from the whole dose curve; as a rule, active = well fitted curve in the direction sought with a large enough effect; inconclusive = small, poorly fitted or top-dose-only effect, or another doubt; inactive = no such curve, though single readings can be large; an effect the other way counts as inactive or inconclusive.

SMILES	ELG1 repair inh	DT40 TDP1 no CPT	Gal4-VP16 FLuc	TDP1 cell CPT	RORgamma inh	12-LOX inh
Cc1ccc(S(=O)(=O)N2CCn3c(n[nH]c3=O)C2)c(C)c1	nt	nt	nt	nt	nt	i
Cc1ccc(S(=O)(=O)NCCO)c2ccccc12	nt	nt	nt	nt	nt	i
Cc1ccc(NCC(O)Cn2c3ccccc3n3c(=O)cc(C)c(C#N)c23)cc1C (configuration not stated)	nt	nt	nt	nt	nt	i
Fc1ccccc1N1CCN(c2nnc(C(F)(F)F)c3nnn(Cc4ccccc4)c23)CC1	nt	?	nt	?	nt	i
Cc1ccc(-c2nn3c(N4CCCCC4)cc(C)nc3c2C)cc1	nt	nt	nt	nt	nt	i
N#Cc1nc(-c2ccco2)oc1N1CCN(C(=O)c2cccc(Cl)c2)CC1	nt	nt	nt	nt	nt	i
O=C(Nc1ccc(Cl)cc1Cl)[C@@H]1CC=C[C@@H]2CCN(C3CCCCC3)C(=O)[C@@H]21	nt	18µM	nt	16µM	nt	nt
Cc1ccc(Cc2c(-c3cccc(Br)c3)nc3ccc(Br)cn23)cc1	nt	i	nt	i	nt	25µM
CCOC(=O)c1c(C)c(C(=O)Nc2ccc3c(c2)OCCO3)c(C)n1CC	i	11µM	i	10µM	i	i
O=C1CS/C(=N/N=C/c2cccs2)N1	?	i	?	i	0.56µM	i
Cc1cccc2c1-c1sc(C(=O)Nc3nccs3)cc1CO2	?	?	5.62µM	?	4.47µM	i
Cc1cc(C)c2c(NC(=O)CCl)nn(C)c2n1	?	12µM	?	13µM	i	i
O=c1c2cc(N3CCOCC3)ccc2[nH]c(=S)n1CCc1ccccc1	i	?	3.2µM	?	2µM	i
CC(=O)Nc1ccc(C2=NNC(=Nc3ccc(S(=O)(=O)N4CCOCC4)cc3)SC2)cc1	?	?	i	?	i	i
CCCCCCCCS(=O)(=O)CCSC(=N)N	nt	nt	nt	nt	nt	i
Cc1nc2ccccn2c1C(=O)N=Nc1c(O)n(CCC(C)C)c2ccccc12	9.2µM	7.31µM	i	7.31µM	i	i
O=C(CN1CCCc2nc(C3CC3)ncc2C1=O)NCCN1CCOCC1	nt	nt	nt	nt	nt	i
Cc1cccc(C(=O)Nc2sc(C(=O)N3CCCC3)c(C)c2C#N)c1	i	?	i	?	i	i
C[C@@H]1CN([C@H](C)CO)C(=O)c2cc(Br)cnc2O[C@H]1CN(C)Cc1ccccc1F	nt	nt	nt	nt	nt	i
OCCCn1c(C2CCCN2c2nc(-c3ccc(F)cc3)cs2)nc2cc(C(F)(F)F)ccc21 (configuration not stated)	nt	?	nt	8.2µM	nt	i
CCCN(Cc1cc2cccc(C)c2[nH]c1=O)C(C)=O	nt	nt	nt	nt	nt	i
Cc1nc(C)c(C(=O)N2CCCCCCNC(=O)[C@@H]3CCCC[C@@H]32)s1	nt	nt	nt	nt	nt	i
O=C(COc1ncnc2ccc(Br)cc12)Nc1cccc(F)c1	nt	nt	nt	nt	nt	i
COc1cccc(-c2ccc(COc3ccc4c(cnn4CCC(=O)O)c3)cc2)c1F	nt	nt	nt	nt	nt	i
O=C(Nc1ccc(Cl)cc1Cl)c1cn2c(n1)CN(C(=O)c1cccnc1)CC2	nt	nt	nt	nt	nt	i[6.33 µM]
SMILES	ELG1 repair inh	DT40 TDP1 no CPT	Gal4-VP16 FLuc	TDP1 cell CPT	RORgamma inh	12-LOX inh
CCOc1cccc(CN2CCC(C(Cc3ccccc3F)N(C)C(=O)c3cccs3)CC2)c1O (configuration not stated)	nt	nt	nt	nt	nt	i
COc1nccnc1NC1CCN(C(=O)c2cccc(C)c2)CC1	nt	nt	nt	nt	nt	i
O=c1oc2ccccc2c(N2CCCCC2)c1[N+](=O)[O-]	i	16µM	i	16µM	i	i
O=C(CCc1c[nH]c2ccccc12)OCC(=O)N1CCCC1=O	nt	nt	nt	nt	nt	i
Cn1ncc2c(NC3CCC(c4ccccc4)CC3)ncnc21 (configuration not stated)	nt	nt	nt	nt	nt	i
CCOc1cc(-c2nnc(SCC(=O)NCc3ccc(C)cc3)nc2-c2ccc(OC)c(OCC)c2)ccc1OC	nt	?	nt	?	nt	i
COc1cccc2cc(-c3csc(-c4ccccc4)n3)c(=O)oc12	nt	nt	nt	nt	nt	i
COC(=O)c1ccccc1NC(=O)C(C)Oc1ccccc1 (configuration not stated)	i	5.8µM	i	7.3µM	i	i
Cc1ccc(Cl)cc1NC(=O)NCCN1CCCCC1	i	i	i	i	i	i
CCOc1ccc(CNC(=O)C2CCN(c3nnc(C)c4c(C)n(-c5ccc(C)cc5)nc34)CC2)cc1	i	23µM	?	8.2µM	?	i
CC(=O)Nc1ccc(S(=O)(=O)NC2C3(C)CCC(C3)C2(C)C)cc1 (configuration not stated)	i	i	i	i	?	3.2µM
CC(CC(=O)Nc1cnc2ccccc2c1)c1ccccc1 (configuration not stated)	nt	nt	nt	nt	nt	i
O=C(CSc1oc(-c2cccs2)nc1S(=O)(=O)c1ccccc1)Nc1ccc(F)cc1	nt	?	nt	16.4µM	nt	i
O=C(NCc1ccccc1Cl)[C@@H]1CCCN1S(=O)(=O)c1ccc(Cl)cc1	i	16µM	nt	?	nt	i
COc1cc(C(=S)N2CCCC2)cc(Cl)c1OCC(=O)Nc1ccc(C)cc1C	?	?	i	13µM	i	?
Cc1ccc(C(=O)N2CC(=O)Nc3ccc(F)cc3C2c2ccccc2)cc1[N+](=O)[O-] (configuration not stated)	?	21µM	i	18µM	?	i
Cc1cc(C)cc(NC(=O)c2ccc3ccccc3n2)c1	nt	nt	nt	nt	nt	i
Fc1ccc(Br)cc1C1C=C(c2ccc(Br)s2)Nc2ncnn21 (configuration not stated)	i	0.651µM	i[0.365 µM]	0.92µM	35.5µM	nt
CCNc1nc(C23CC4CC(CC(C4)C2)C3)cs1	i	?	?	?	10µM	?
COc1ccccc1N(CC(=O)Nc1ccc2c(c1)OCO2)S(=O)(=O)c1ccccc1	?	13µM	i	?	i	?
CCN1C(=O)c2cccc3c(S(=O)(=O)Nc4ccccc4OC)ccc1c23	?	15µM	?	12µM	i	i
COc1ccc(S(=O)(=O)N2CCN(C(=O)c3cc(-c4ccc(Br)cc4)n[nH]3)CC2)cc1OC	23.1µM	7.31µM	12.6µM	9.2µM	?	i
CCOc1ccc(-c2nonc2NC(=O)c2oc3ccc(Cl)cc3c2C)cc1	nt	0.92µM	nt	0.92µM	nt	i
